# How the values were obtained:
# U-2932 [1] = assay: growth inhibition by drug alone (1 - RLU/untreated control) (fraction); higher = stronger inhibition; conditions: 177Lu-lilotomab satetraxetan 0 ug/ml
# How it was run: (§1)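 RIVA or U-2932 cells were left untreated or pretreated for 18 h with a radiolabelled anti-CD37 antibody conjugate (~600 MBq/mg) at 0.5 µg/ml for RIVA or 1 µg/ml for U-2932. The cells were then washed and seeded at 3,000 cells/well on plates pre-printed with the Selleck Cambridge Cancer Compound library, dosed at 10/100 nM for RIVA and 10/1,000 nM for U-2932. From day 3, RealTime-Glo luminescence was read daily after 1 h at 37°C. Growth inhibition was taken as one minus RLU over the mean of the untreated no-drug wells, of which there were 48 per plate.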
# RIVA [2] = assay: as above; conditions: 177Lu-lilotomab satetraxetan 0 ug/ml
# How it was run: as §1
# U-2932 [3] = assay: growth inhibition by drug plus 177Lu-lilotomab satetraxetan (1 - RLU/untreated control) (fraction); higher = stronger inhibition; conditions: 177Lu-lilotomab satetraxetan 1 ug/ml
# How it was run: as §1
# RIVA [4] = assay: as above; conditions: 177Lu-lilotomab satetraxetan 0.5 ug/ml
# How it was run: as §1
Compound,"growth inhibition by drug alone (U-2932 [1]; 10 nM, time (day): 3)","growth inhibition by drug alone (U-2932 [1]; 10 nM, time (day): 4)","growth inhibition by drug alone (U-2932 [1]; 10 nM, time (day): 5)","growth inhibition by drug alone (U-2932 [1]; 10 nM, time (day): 6)","growth inhibition by drug alone (U-2932 [1]; 1000 nM, time (day): 3)","growth inhibition by drug alone (U-2932 [1]; 1000 nM, time (day): 4)","growth inhibition by drug alone (U-2932 [1]; 1000 nM, time (day): 5)","growth inhibition by drug alone (U-2932 [1]; 1000 nM, time (day): 6)","growth inhibition by drug alone (RIVA [2]; 10 nM, time (day): 3)","growth inhibition by drug alone (RIVA [2]; 10 nM, time (day): 4)","growth inhibition by drug alone (RIVA [2]; 10 nM, time (day): 5)","growth inhibition by drug alone (RIVA [2]; 10 nM, time (day): 6)","growth inhibition by drug alone (RIVA [2]; 100 nM, time (day): 3)","growth inhibition by drug alone (RIVA [2]; 100 nM, time (day): 4)","growth inhibition by drug alone (RIVA [2]; 100 nM, time (day): 5)","growth inhibition by drug alone (RIVA [2]; 100 nM, time (day): 6)","growth inhibition by drug plus 177Lu-lilotomab satetraxetan (U-2932 [3]; 10 nM, time (day): 3)","growth inhibition by drug plus 177Lu-lilotomab satetraxetan (U-2932 [3]; 10 nM, time (day): 4)","growth inhibition by drug plus 177Lu-lilotomab satetraxetan (U-2932 [3]; 10 nM, time (day): 5)","growth inhibition by drug plus 177Lu-lilotomab satetraxetan (U-2932 [3]; 10 nM, time (day): 6)","growth inhibition by drug plus 177Lu-lilotomab satetraxetan (U-2932 [3]; 1000 nM, time (day): 3)","growth inhibition by drug plus 177Lu-lilotomab satetraxetan (U-2932 [3]; 1000 nM, time (day): 4)","growth inhibition by drug plus 177Lu-lilotomab satetraxetan (U-2932 [3]; 1000 nM, time (day): 5)","growth inhibition by drug plus 177Lu-lilotomab satetraxetan (U-2932 [3]; 1000 nM, time (day): 6)","growth inhibition by drug plus 177Lu-lilotomab satetraxetan (RIVA [4]; 10 nM, time (day): 3)","growth inhibition by drug plus 177Lu-lilotomab satetraxetan (RIVA [4]; 10 nM, time (day): 4)","growth inhibition by drug plus 177Lu-lilotomab satetraxetan (RIVA [4]; 10 nM, time (day): 5)","growth inhibition by drug plus 177Lu-lilotomab satetraxetan (RIVA [4]; 10 nM, time (day): 6)","growth inhibition by drug plus 177Lu-lilotomab satetraxetan (RIVA [4]; 100 nM, time (day): 3)","growth inhibition by drug plus 177Lu-lilotomab satetraxetan (RIVA [4]; 100 nM, time (day): 4)","growth inhibition by drug plus 177Lu-lilotomab satetraxetan (RIVA [4]; 100 nM, time (day): 5)","growth inhibition by drug plus 177Lu-lilotomab satetraxetan (RIVA [4]; 100 nM, time (day): 6)"
O=C(/C=C/C#Cc1cccc(NS(=O)(=O)c2ccccc2)c1)NO [Oxamflatin],0.0723,0.054,0.00482,-0.0197,0.851,0.808,0.766,0.702,0.0849,0.0278,0.0468,0.0353,0.675,0.482,0.435,0.389,-0.0134,0.0236,0.0539,0.158,0.941,0.947,0.958,0.96,0.518,0.564,0.59,0.607,0.726,0.683,0.691,0.686
CN(N=O)C(=O)N[C@@H](C=O)[C@@H](O)[C@H](O)[C@H](O)CO [Streptozotocin (Zanosar)],-0.0672,-0.049,-0.0365,0.111,-0.124,-0.0755,-0.109,-0.156,-0.263,-0.268,-0.296,-0.472,-0.291,-0.295,-0.308,-0.376,-0.0646,-0.0512,-0.0238,0.118,-0.0995,-0.0176,-0.0119,0.0347,0.377,0.504,0.521,0.516,0.38,0.458,0.481,0.445
FC(F)c1nc2ccccc2n1-c1nc(N2CCOCC2)nc(N2CCOCC2)n1,0.143,0.0834,0.0466,0.0263,0.437,0.399,0.349,0.367,0.208,0.164,0.161,0.106,0.823,0.782,0.766,0.718,0.0955,0.119,0.149,0.22,0.282,0.348,0.331,0.393,0.45,0.529,0.568,0.572,0.763,0.779,0.782,0.761
C[C@]1(O)C[C@@H](c2nc(-c3ccc4ccc(-c5ccccc5)nc4c3)c3c(N)nccn32)C1 [Linsitinib (OSI-906)],-0.0175,-0.0545,-0.0282,0.0189,-0.0281,-0.0257,-0.0322,0.0723,-0.215,-0.216,-0.261,-0.348,-0.356,-0.307,-0.329,-0.365,-0.0826,-0.0138,0.0354,0.14,-0.09,-0.0306,0.0298,0.223,0.4,0.48,0.495,0.5,0.283,0.4,0.417,0.42
CCCS(=O)(=O)Nc1ccc(F)c(C(=O)c2c[nH]c3ncc(-c4ccc(Cl)cc4)cc23)c1F [Vemurafenib (PLX4032)],0.026,-4.15e-06,-0.0629,-0.147,-0.152,-0.0928,-0.16,-0.291,-0.0219,-0.0744,-0.165,-0.55,-0.231,-0.206,-0.219,-0.345,-0.0121,0.00305,0.0511,0.0873,-0.143,-0.047,-0.0561,0.06,0.42,0.546,0.561,0.576,0.432,0.531,0.539,0.524
O=C(Nc1ncc([N+](=O)[O-])s1)c1ccc([N+](=O)[O-])c(Cl)c1,0.119,0.0794,0.00802,0.0242,0.153,0.14,0.0538,0.129,0.137,0.114,0.0837,0.0697,-0.0662,-0.0483,-0.0824,-0.14,0.064,0.0915,0.164,0.259,0.142,0.136,0.179,0.3,0.666,0.663,0.69,0.688,0.605,0.655,0.669,0.679
"CC[C@H](CO)Nc1nc(NCc2ccccc2)c2ncn(C(C)C)c2n1 [Roscovitine (Seliciclib, CYC202)]",0.0612,0.034,-0.0433,-0.134,-0.0928,-0.0155,-0.074,-0.195,0.0751,0.0434,0.0188,-0.143,-0.0194,-0.0523,-0.0745,-0.157,0.0443,0.0516,0.0573,0.114,-0.105,0.0161,-0.0091,-0.013,0.429,0.539,0.544,0.554,0.49,0.54,0.55,0.531
